# Measurements from ChEMBL document CHEMBL3988442, “University of Dundee, Small-Polar-MMV Screening Library” (2021).
# Hit rate of the full screen: of about 48,000 compounds, about 13,000 (27%) showed an effect of 50% or more. Some of the results follow.
# System: Wolbachia pipientis
# Experiment: Anti-Wolbachia Cell-Based Screen
# Type: functional
# Set-up: scale not given: in the data most compounds retested in dose-response had high values
# Conditions: 5 µM
row,SMILES,Percent Effect
1,CCc1noc(CNc2cccc(C(=O)N3CCSCC3)c2)n1,10.06%
2,CC(NC(=O)CCC(=O)c1cccs1)c1nnc2n1CCCCC2 (stereo unspecified),-1.581%
3,CCc1nnc(CN2CCCC(c3cc(C(N)=O)[nH]n3)C2)o1 (stereo unspecified),123.6%
4,N#Cc1nccnc1NC1CCN(c2ccccc2Br)C1 (stereo unspecified),-11.54%
5,COCCOc1ccc(NC(=O)C2CC(=O)N(C(C)C)C2)cn1 (stereo unspecified),102.1%
6,CC(C)c1nnc(CNc2nc(-c3cccnc3)nc3c2CCC3)n1C,6.162%
7,Cc1cccc(N2CCN(CCC(=O)NCc3ccc(C)s3)CC2)c1,3.46%
8,NC(=O)C1CCN(C(=O)NCc2ccc3c(c2)OCCO3)CC1,2.129%
9,c1csc(-c2noc(CCCNC3CCc4ncnn4C3)n2)c1 (stereo unspecified),7.784%
10,c1cnc(N2CCCC(c3n[nH]c4ncccc34)C2)nc1 (stereo unspecified),152.2%
11,Cc1cnccc1N1CCN(C(=O)CCCN2CCCCC2)CC1,-8.637%
12,Cc1nn(C)c(Cl)c1C1CCCN1Cc1nnc(C2CC2)n1C (stereo unspecified),-12.44%
13,N#Cc1ccc(SCCOCCO)c(F)c1,-11.88%
14,CN(C)S(=O)(=O)N1CCCC1C(=O)N1CCSCC1 (stereo unspecified),-27.44%
15,CC(=O)Nc1sc2c(c1C(=O)O)CCc1ccccc1-2,112.1%
16,Cc1nc2c(c(N[C@@H](CO)C(N)=O)n1)Cc1ccccc1OC2,104.3%

row,SMILES,Percent Effect
1,CCc1nc(C2CCCN2Cc2nnc(CC)o2)no1 (stereo unspecified),-8.839%
2,CCc1cc(NCc2ccc(-n3cncn3)c(C)c2)n(C)n1,-10.44%
3,Cc1ccc(N2CCCN(C(=O)C(C)OCC3CC3)CC2)nn1 (stereo unspecified),-0.6%
4,CN(C)C(=O)N1CC[C@@H](O)[C@@H]1Cc1ccccc1,109.4%
5,COCC(C)(C#N)NC(=O)COc1ccccc1Br (stereo unspecified),-5.931%
6,CCn1ncc2c1NC(=O)CC2c1cnc(-c2ccccn2)nc1 (stereo unspecified),-2.059%
7,Cc1ccc(CN2CCc3onc(C(=O)Nc4cccnc4)c3C2)o1.O=C(O)C(F)(F)F.O=C(O)C(F)(F)F,119.7%
8,c1ccc(-c2noc([C@@H]3Cc4nc[nH]c4CN3)n2)cc1,-8.482%
9,COCCNC(=O)[C@]12COC[C@H]1CN(C1CCOCC1)C2,-42.69%
10,CC(C)OCCC(=O)N(C)c1ccc(F)c(Cl)c1,3.103%
11,COCC(O)CN(C)C(=O)NC1CCN(S(C)(=O)=O)CC1 (stereo unspecified),12.14%
12,Cc1ccc(CN2CCc3ncnc(-c4cccnc4)c3CC2)o1.O=C(O)C(F)(F)F.O=C(O)C(F)(F)F,-3.02%
13,CS(=O)(=O)N1CCO[C@H]2[C@@H](Oc3ncccc3F)CC[C@@H]21.O=C(O)C(F)(F)F,100.8%
14,COc1cccc(C(=O)NCC2CCN(C(=O)c3ccoc3)CC2)c1,-1.127%
15,Cn1cnnc1S(=O)(=O)C1CCN(C(=O)c2cccs2)CC1,-12.26%
